39 compounds from PubChem BioAssay (NCI) can be followed below.

Each structure is given as a SMILES string. Compounds without any hit were thinned out: in the full panel of roughly 83,000, 20% have a hit.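 Single-dose data. Exposure time 48 hours. Values below 10 considered active.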 Values without a mark were called inactive. Calls of active or inactive are those of the source.

This assay concerns MDA-MB-468 breast. Kind of assay: NCI-60 one-dose screen, 48 h (100 = growth as untreated, 0 = no growth, -100 = all killed). Particulars: 10 µM unless noted.
Take `Cn1cc(-c2nc(-c3cn(C)c4ncccc34)cs2)c2cc(F)ccc21`: the growth is -8.46% (active).

For the compound `CCOC(=O)c1c(Nc2ccccc2)nn2c(-c3ccc(Cl)cc3)ccnc12`, the growth was 65.1%. Under `CC1=C(NCCN2CCCC2)C(=O)c2c(OCc3cccc(Cl)c3)cccc2C1=O` stands 69.6%; under `Fc1ccc(-c2cc(C(Cl)Cl)no2)cc1`, 104%. Under `CN(C)CCOC(=O)Nc1ccccc1Cl` stands 113%.

Consider `C=C1CC[C@@H]2[C@](C)(COC(C)=O)[C@H](OC(C)=O)CC[C@@]2(C)[C@@H]1CC(NCc1ccccc1)C1=CCOC1=O` (some centres undefined), for which the growth is 22.9%.

Turning to `O=C1Nc2cc(-c3ccc(NC(=O)C4CC4)cc3)ccc2/C1=C/c1ccc[nH]1`, the growth was 0.756% (active). Under `COc1cc(-c2nc3sccn3c2-c2ccnc(NCCCNS(=O)(=O)c3ccc(F)cc3)n2)ccc1F` stands 61.3%; under `CCCCCCc1cc(N=Nc2ccc(S(=O)(=O)Nc3cc(C)nc(C)n3)cc2)c(O)cc1O`, 102%. Next, `CC(=O)Nc1ccc2c(c1)Cc1c(F)cccc1-2`: 8.46% (active); `CC/C=C(\C)C(CCC)(CN=O)C(=O)OCC` (centres undefined): 113%; `N[C@@H](Cc1cn(-c2c3ccccc3nc3ccccc23)nn1)C(=O)O`: 96.8%. Under `O=C(Nc1nc2cc(C(=O)N3CCN(C(c4ccccc4)c4ccccc4)CC3)ccc2o1)c1ccc(NC2CCCCC2)c([N+](=O)[O-])c1` stands 75.2%. In the case of `CCCn1nc(-c2ccccc2)c2c(-c3ccccc3)onc2c1=O`, the growth is 43.6%.

For `COc1ccc(NC(=O)CSc2nnc(-c3cc(-c4ccc(S(N)(=O)=O)cc4)nc4ccccc34)n2-c2ccccc2)cc1`, the growth was 86.4%. Next, `CN1CCCC1c1cccnc1` (centres undefined): 97.1%; `COc1cc(C2=C(c3cn(C)c4ccccc34)COC2=O)cc(OC)c1OC`: 16%.

As to `CCNC(=O)c1ccc2c(c1)nc(-c1ccc(Cl)cc1)n2-c1cc(C(C)(C)C)[nH]n1`, the growth is 32.8%. Next, `O=C1C=C[C@H](O)[C@@]2(CO)O[C@@H]12`: 54.5%; `CCC(C)N(CCNc1cc(OC)cc2cccnc12)CCC(C)C` (centres undefined): -24.8% (active). Under `Cc1nc(NN)c([N+](=O)[O-])c(NN)n1` stands 122%. Under `O=C(/C=C/c1ccccc1)Oc1ccc(/C=C/c2cc(OC(=O)/C=C/c3ccccc3)cc(OC(=O)/C=C/c3ccccc3)c2)cc1` stands 99.4%. Consider `CC1=NC2=Nn3c(c4cnn(-c5ccccc5)c4n/c3=N\N)NN2C(c2ccccc2)=C1`, for which the growth is 73.9%. Next, `CCCCn1c(-c2cccc(OC)c2)nc2cc(OC)c(OC)cc2c1=O`: 107%; `N#C/C(=C\c1ccc(Br)cc1)c1cc2ccccc2[nH]1`: 82.8%; `COC(=O)c1cccc2c1N(C)c1c(cccc1C(=O)OC)CC2`: 124%. Under `O=C1Nc2ccccc2/C1=C/c1nc2ccccc2c(=O)[nH]1` stands 93%.

As for `Cc1cccc2nc3c(n12)C(=O)C(=O)c1ccccc1-3`, the growth was 79.9%. Next, `O=C(NNc1nc2cc(F)c(F)cc2n2cccc12)c1ccncn1`: -25.6% (active); `CC1=C(C(=O)/C=C/c2c[nH]c3ccccc23)C(c2ccccc2)NC(=S)N1` (centres undefined): 102%; `COc1ccc(-n2ncc3c4nc(OC)c(S(=O)(=O)c5ccccc5)cc4ccc32)cc1`: 51.9%. Next, `CN(C)C/C=C/C(=O)Nc1cc2c(Nc3ccc(F)c(Cl)c3)ncnc2cc1O[C@H]1CCOC1`: -40.5% (active); `COc1ccc(/C=C/C(=O)CCC(=O)O)cc1OC`: 113%; `Cn1c(=O)c2[nH]c(C3CC=CCC3)nc2n(C)c1=O` (centres undefined): 107%. Under `O=C1C(Cl)=C(NCc2ccco2)C(=O)c2ccccc21` stands 25%. As to `Cc1ccc(C(=O)C2C(=O)C3CCC2C3)cc1` (centres undefined), the growth was 100%. Next, `C[N+]1(C)C2CC[C@@H]1CC(OC(=O)C(O)c1ccccc1)C2` (some centres undefined): 103%; `CCn1cc(C(=O)NN=C2CCCC2)c(=O)c2ccc(C)nc21`: 91.8%; `COc1ccc(-c2cn[nH]c2-c2cc(OC)c(OC)c(OC)c2)cc1`: 11.8%.
